# Source: the supplement of paper PMC12282887
# ± gives the standard deviation of the averaged measurements.
# Assays:
# Test in all cases: promoter activity interaction Z-score (Lux/OD deviation from empty-vector control); higher = stronger promoter induction by the compound
# [1] = system: E. coli BW25113 acrABp lux reporter
# Method in brief: (§1)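 At 37°C, E. coli BW25113 reporter cultures in 40 µl LB Lennox in 384-well plates were read for OD600 and luminescence every 30 min for 12 h. Windows were 0–8 h for wild type and 1–9 h for deletion strains, and wells under 10% of the median growth value were removed. The score is the Z-transformed residual of growth-normalised luminescence against a control fit.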
# [2] = system: E. coli BW25113 marRABp lux reporter
# Method in brief: as §1
# [3] = system: E. coli BW25113 micFp lux reporter
# Method in brief: as §1
# [4] = system: E. coli BW25113 ompFp lux reporter
# Method in brief: as §1
# [5] = system: E. coli BW25113 robp lux reporter
# Method in brief: as §1
# [6] = system: E. coli BW25113 soxSp lux reporter
# Method in brief: as §1
# [7] = system: E. coli BW25113 tolCp lux reporter
# Method in brief: as §1
# [8] = 0.048 µg/ml, genetic background: wild type
# [9] = 0.048 µg/ml, genetic background: ΔmarA
# [10] = 0.048 µg/ml, genetic background: Δrob
# [11] = 0.048 µg/ml, genetic background: ΔsoxS
# [12] = 0.1 µg/ml, genetic background: wild type
# [13] = 0.1 µg/ml, genetic background: ΔmarA
# [14] = 0.1 µg/ml, genetic background: Δrob
# [15] = 0.1 µg/ml, genetic background: ΔsoxS
# [16] = 0.19 µg/ml, genetic background: wild type
# [17] = 0.19 µg/ml, genetic background: ΔmarA
# [18] = 0.19 µg/ml, genetic background: Δrob
# [19] = 0.19 µg/ml, genetic background: ΔsoxS
# [20] = 0.38 µg/ml, genetic background: wild type
# [21] = 0.38 µg/ml, genetic background: ΔsoxS
smiles,measurement,setting,value
CCC(C)CCCC(=O)N[C@@H](CCN)C(=O)N[C@H](C(=O)N[C@@H](CCN)C(=O)N[C@H]1CCNC(=O)[C@H]([C@@H](C)O)NC(=O)[C@H](CCN)NC(=O)[C@H](CCN)NC(=O)[C@H](CC(C)C)NC(=O)[C@@H](CC(C)C)NC(=O)[C@H](CCN)NC1=O)[C@@H](C)O (some centres not stated) [Colistin],promoter activity interaction Z-score,[1]; [8],0.00962 ± 0.11
same,promoter activity interaction Z-score,[1]; [9],-0.167 ± 0.31
same,promoter activity interaction Z-score,[1]; [10],0.139 ± 0.096
same,promoter activity interaction Z-score,[1]; [11],0.0289 ± 0.14
same,promoter activity interaction Z-score,[1]; [12],0.308 ± 0.22
same,promoter activity interaction Z-score,[1]; [13],0.524 ± 0.34
same,promoter activity interaction Z-score,[1]; [14],0.0214 ± 0.021
same,promoter activity interaction Z-score,[1]; [15],-0.00861 ± 0.23
same,promoter activity interaction Z-score,[1]; [16],0.246 ± 0.16
same,promoter activity interaction Z-score,[1]; [17],-0.482 ± 0.29
same,promoter activity interaction Z-score,[1]; [18],0.192 ± 0.051
same,promoter activity interaction Z-score,[1]; [19],-0.0737 ± 0.12
same,promoter activity interaction Z-score,[1]; [20],0.607 ± 0.1
same,promoter activity interaction Z-score,[1]; [21],2.31 ± 2.5
same,promoter activity interaction Z-score,[2]; [8],-0.253 ± 0.2
same,promoter activity interaction Z-score,[2]; [9],-0.196 ± 0.055
same,promoter activity interaction Z-score,[2]; [10],0.00109 ± 0.051
same,promoter activity interaction Z-score,[2]; [11],0.178 ± 0.25
same,promoter activity interaction Z-score,[2]; [12],-0.233 ± 0.24
same,promoter activity interaction Z-score,[2]; [13],-0.108 ± 0.097
same,promoter activity interaction Z-score,[2]; [14],-0.0851 ± 0.097
same,promoter activity interaction Z-score,[2]; [15],0.0244 ± 0.049
same,promoter activity interaction Z-score,[2]; [16],-0.154 ± 0.21
same,promoter activity interaction Z-score,[2]; [17],-0.0032 ± 0.049
same,promoter activity interaction Z-score,[2]; [18],0.0892 ± 0.15
same,promoter activity interaction Z-score,[2]; [19],0.023 ± 0.025
same,promoter activity interaction Z-score,[2]; [20],1.21 ± 0.13
same,promoter activity interaction Z-score,[2]; [21],1.22
same,promoter activity interaction Z-score,[3]; [8],-0.359 ± 0.049
same,promoter activity interaction Z-score,[3]; [9],0.0434 ± 0.083
same,promoter activity interaction Z-score,[3]; [10],0.0506 ± 0.077
same,promoter activity interaction Z-score,[3]; [11],-0.14 ± 0.12
same,promoter activity interaction Z-score,[3]; [12],-0.48 ± 0.39
same,promoter activity interaction Z-score,[3]; [13],-0.0509 ± 0.014
same,promoter activity interaction Z-score,[3]; [14],0.0439 ± 0.063
same,promoter activity interaction Z-score,[3]; [15],-0.113 ± 0.06
same,promoter activity interaction Z-score,[3]; [16],-0.562 ± 0.18
same,promoter activity interaction Z-score,[3]; [17],-0.217 ± 0.25
same,promoter activity interaction Z-score,[3]; [18],-0.229 ± 0.24
same,promoter activity interaction Z-score,[3]; [19],-0.514 ± 0.082
same,promoter activity interaction Z-score,[3]; [20],-0.607 ± 0.2
same,promoter activity interaction Z-score,[4]; [8],-0.346 ± 0.26
same,promoter activity interaction Z-score,[4]; [9],-0.0916 ± 0.57
same,promoter activity interaction Z-score,[4]; [10],-0.0368 ± 0.43
same,promoter activity interaction Z-score,[4]; [11],0.093 ± 0.28
same,promoter activity interaction Z-score,[4]; [12],-0.267 ± 0.43
same,promoter activity interaction Z-score,[4]; [13],0.449 ± 0.06
same,promoter activity interaction Z-score,[4]; [14],0.19 ± 0.37
same,promoter activity interaction Z-score,[4]; [15],0.15 ± 0.24
same,promoter activity interaction Z-score,[4]; [16],0.073 ± 0.018
same,promoter activity interaction Z-score,[4]; [17],0.452 ± 0.48
same,promoter activity interaction Z-score,[4]; [18],-0.296 ± 0.74
same,promoter activity interaction Z-score,[4]; [19],-0.0443 ± 0.14
same,promoter activity interaction Z-score,[4]; [20],0.0453 ± 0.83
same,promoter activity interaction Z-score,[4]; [21],1.11
same,promoter activity interaction Z-score,[5]; [8],0.161 ± 0.5
same,promoter activity interaction Z-score,[5]; [9],-0.748 ± 0.18
same,promoter activity interaction Z-score,[5]; [10],0.308 ± 0.074
same,promoter activity interaction Z-score,[5]; [11],0.602 ± 0.38
same,promoter activity interaction Z-score,[5]; [12],0.156 ± 0.63
same,promoter activity interaction Z-score,[5]; [13],-0.00162 ± 0.4
same,promoter activity interaction Z-score,[5]; [14],-0.329 ± 0.5
same,promoter activity interaction Z-score,[5]; [15],1.13 ± 0.73
same,promoter activity interaction Z-score,[5]; [16],0.641 ± 1.4
same,promoter activity interaction Z-score,[5]; [17],-0.0677 ± 0.0062
same,promoter activity interaction Z-score,[5]; [18],-0.869 ± 0.76
same,promoter activity interaction Z-score,[5]; [19],-0.113 ± 0.049
same,promoter activity interaction Z-score,[5]; [20],-1.15 ± 0.17
same,promoter activity interaction Z-score,[5]; [21],-1.35 ± 0.85
same,promoter activity interaction Z-score,[6]; [8],-0.0522 ± 0.2
same,promoter activity interaction Z-score,[6]; [9],0.182 ± 0.078
same,promoter activity interaction Z-score,[6]; [10],0.268 ± 0.048
same,promoter activity interaction Z-score,[6]; [11],0.235 ± 0.097
same,promoter activity interaction Z-score,[6]; [12],-0.219 ± 0.34
same,promoter activity interaction Z-score,[6]; [13],0.306 ± 0.074
same,promoter activity interaction Z-score,[6]; [14],0.144 ± 0.06
same,promoter activity interaction Z-score,[6]; [15],0.368 ± 0.28
same,promoter activity interaction Z-score,[6]; [16],-0.09 ± 0.072
same,promoter activity interaction Z-score,[6]; [17],0.135 ± 0.0049
same,promoter activity interaction Z-score,[6]; [18],-0.469 ± 0.47
same,promoter activity interaction Z-score,[6]; [19],0.108 ± 0.33
same,promoter activity interaction Z-score,[6]; [20],-0.417 ± 0.57
same,promoter activity interaction Z-score,[6]; [21],-0.517
same,promoter activity interaction Z-score,[7]; [8],-0.508 ± 0.048
same,promoter activity interaction Z-score,[7]; [9],-0.536 ± 0.12
same,promoter activity interaction Z-score,[7]; [10],0.211 ± 0.004
same,promoter activity interaction Z-score,[7]; [11],0.982 ± 0.44
same,promoter activity interaction Z-score,[7]; [12],-0.675 ± 0.32
same,promoter activity interaction Z-score,[7]; [13],0.378 ± 0.075
same,promoter activity interaction Z-score,[7]; [14],-0.935 ± 0.56
same,promoter activity interaction Z-score,[7]; [15],0.791 ± 0.7
same,promoter activity interaction Z-score,[7]; [16],-0.155 ± 0.13
same,promoter activity interaction Z-score,[7]; [17],-1.61 ± 0.11
same,promoter activity interaction Z-score,[7]; [18],-0.925 ± 0.63
same,promoter activity interaction Z-score,[7]; [19],-0.699 ± 0.78
same,promoter activity interaction Z-score,[7]; [20],-0.255 ± 0.42
same,promoter activity interaction Z-score,[7]; [21],-0.469 ± 0.66
